From PubChem BioAssay
The source made the active and inactive calls.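 How the source made its calls, unless noted: active means visual image review flags a hit and inhibition of aggregation exceeds 20%; inconclusive means visual hit but inhibition at or below 20%; inactive means no hit on visual image review.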

Columns and labels:
[1] = inhibitors of TNFa-induced NFkB p65 translocation, primary screen, imaging, HUVEC, MLSMR starter and 10KST1 sets (AID 438;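 active means inhibition above 20% together with a positive visual image hit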;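 further: compound added about 3h40 before a 20 min TNFalpha stimulation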;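 on inhibition: signal is the nuclear over cytoplasmic p65 intensity ratio per well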); conditions: HUVEC TNFa-induced p65 nuclear translocation; cell count: measured here: nuclei count (cytotoxicity indicator), at 2.08 µM; inhibition: at 2 µM, stronger effect = higher value, 0% TNFa-plus-vehicle, 100% no-TNFa wells
[2] = inhibitors of mutant huntingtin aggregation, primary screen, imaging, exon1htt(103Q)mCFP cells, high-content imaging (AID 483); conditions: exon1htt(103Q)mCFP cell line, aggregate imaging, at 2 µM; inhibition of aggregation: stronger effect = higher value; nuclei count: measured here: cell count, toxicity;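 further: compound exposure lasted 3 days before fixation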;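 on nuclei count: percent of the per-plate median nuclei count of sample wells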
[3] = inhibitors of E-selectin induction by TNFa, primary screen, imaging, HUVEC, immunofluorescence, MLSMR starter and 10KST1 sets (AID 487;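 active means visually confirmed hit in the image check and inhibition above 20%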;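 on inhibition: signal is fraction of cell area covered by stained E-selectin grains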;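 on nuclei count: 100% = median nuclei count of all wells on the same plate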); conditions: HUVEC TNFalpha-induced E-selectin immunofluorescence imaging, at 2 µM; inhibition: stronger effect = higher value; nuclei count: measured here: cell number, toxicity
[4] = target: Voltage-gated potassium channel subunit beta-2 (Rattus norvegicus) (UniProt P62483); test: KvBeta enzyme negative modulators, primary screen, biochemical, NADPH fluorescence (AID 622;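 active means fluorescence slope higher than the sample average by over 3 SD, cut at about -0.22 in these data, passing the limit was not always enough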;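 further: slope of raw intensity against log time taken from 70 to 1610 s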); conditions: recombinant KvBeta, 4-cyanobenzaldehyde reduction, at 10 µM, stronger effect = higher value
Voltage-gated potassium channel subunit beta-2 (Rattus norvegicus), sequence (P62483 whole entry, looked up): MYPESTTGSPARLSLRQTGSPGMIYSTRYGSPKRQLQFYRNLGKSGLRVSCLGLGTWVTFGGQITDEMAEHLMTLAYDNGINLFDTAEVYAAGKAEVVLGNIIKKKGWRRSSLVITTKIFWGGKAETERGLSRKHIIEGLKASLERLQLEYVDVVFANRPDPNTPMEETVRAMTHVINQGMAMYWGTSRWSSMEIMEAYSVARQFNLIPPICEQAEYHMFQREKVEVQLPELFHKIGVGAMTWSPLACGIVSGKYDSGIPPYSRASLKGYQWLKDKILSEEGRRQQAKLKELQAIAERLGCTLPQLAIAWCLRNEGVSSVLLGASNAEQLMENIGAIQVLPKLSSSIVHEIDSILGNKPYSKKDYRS

[5] = target: Voltage-gated potassium channel subunit beta-2 (Rattus norvegicus) (UniProt P62483); test: KvBeta positive modulators, primary screen, biochemical, NADPH fluorescence (AID 623;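 active means NADPH fluorescence slope more negative than the mean of all samples by about 3 SD, 99.7% confidence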;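 further: fluorescence intensity change per second fitted from 20 to 320 s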); conditions: Recombinant KvBeta, NADPH fluorescence decrease slope, 10 min; at 10 µM; stronger effect = lower value
[6] = target: Alpha-2C adrenergic receptor (Homo sapiens) (UniProt P18825); test: modulators of alpha2C/GIRK thallium flux, primary screen, cell-based, HEK293 alpha2C/GIRK1/2 (AID 624;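 active means fluorescence slope after compound addition differing from the mean of all screened samples at 99.7% confidence, in either direction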;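 further: slope of fluorescence ratio to pre-addition baseline per second over 15 to 24 s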); conditions: thallium flux BTC fluorescence, at 10 µM, actives lie on both sides
Alpha-2C adrenergic receptor (Homo sapiens), sequence (P18825 whole entry, looked up): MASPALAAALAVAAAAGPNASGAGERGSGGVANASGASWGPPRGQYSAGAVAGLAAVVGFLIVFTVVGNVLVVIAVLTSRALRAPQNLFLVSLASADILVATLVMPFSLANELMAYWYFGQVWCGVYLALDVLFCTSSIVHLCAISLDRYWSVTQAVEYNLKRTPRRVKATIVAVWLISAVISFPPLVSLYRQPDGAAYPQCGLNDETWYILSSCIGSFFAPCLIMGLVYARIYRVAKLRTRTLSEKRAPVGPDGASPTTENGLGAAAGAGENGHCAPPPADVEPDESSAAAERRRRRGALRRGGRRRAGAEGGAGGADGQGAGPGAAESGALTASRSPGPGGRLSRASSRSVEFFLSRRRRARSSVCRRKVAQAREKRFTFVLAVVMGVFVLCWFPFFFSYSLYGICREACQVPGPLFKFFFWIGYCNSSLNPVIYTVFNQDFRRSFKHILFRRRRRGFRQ

[7] = inhibitors of Sendai virus-induced IRF3 signaling, primary screen, TLR/RLR signaling modifier project, cell-based, Sendai virus stimulus, luciferase, 10K MLSCN set (AID 602276;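 active means inhibition at or above 50% at 10 µM; inactive means inhibition below 50%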;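 further: firefly luciferase from ISG56 promoter only with Renilla not read in this screen; 0% = Sendai virus plus DMSO and 100% = medium plus DMSO without virus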); conditions: HEK293 RL24 IRF3 luciferase reporter, at 10 µM, stronger effect = higher value
[8] = inhibitors of poly I:C-induced TLR3 signaling, primary screen, cell-based, poly I:C stimulus, luciferase, 10K MLSCN set (AID 602277;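 active means inhibition of the reporter signal at or above 50%; inactive means inhibition below 50%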); conditions: HEK293-TLR3 RL24 IRF3 luciferase reporter, at 10 µM, stronger effect = higher value

Structure (SMILES)	cell count [1]	inhibition [1]	inhibition of aggregation [2]	nuclei count [2]	inhibition [3]	nuclei count [3]	fluorescence slope [4]	NADPH fluorescence slope [5]	slope [6]	inhibition [7]	inhibition [8]
CCOC(=O)C1CCN(C(=O)CN(c2ccc(Cl)c(C(F)(F)F)c2)S(C)(=O)=O)CC1	648	-23.5% (inactive)	-18.2% (inactive)	107%	8.7% (inactive)	52.3%	-0.453 (inactive)	-1.4e-05 (inactive)	0.0048 (inactive)	11.7% (inactive)	16.6% (inactive)
CN1CCN(C(=O)C2(NC(=O)Nc3cccc(F)c3)CCCCC2)CC1	586	-33.7% (inactive)	-14.5% (inactive)	105%	-39.7% (inactive)	109%	-0.596 (inactive)	-4.2e-05 (inactive)	0.00664 (inactive)	3.99% (inactive)	3.07% (inactive)
COc1ccc(C2C=C(c3ccccc3)Nc3ncnn32)cc1 (stereo not given)	558	-20.9% (inactive)	-12.6% (inactive)	105%	-15.1% (inactive)	110%	-0.0904 (active)	4.2e-06 (inactive)	0.00603 (inactive)	5.64% (inactive)	-14.5% (inactive)
COCCCNC(=O)CCCn1c(=O)c2ccccc2n(CC(=O)Nc2c(C)cccc2C)c1=O	709	-4.7% (inactive)	-15.7% (inactive)	105%	-64% (inactive)	99.1%	-0.505 (inactive)	2.2e-05 (inactive)	0.00674 (inactive)	8.62% (inactive)	32.1% (inactive)
O=C(NCc1ccco1)C1CCN(c2ccc(N3CCOCC3)nn2)CC1	633	1.6% (inactive)	4.1% (inactive)	92.4%	-70.8% (inactive)	110%	-0.387 (inactive)	8e-06 (inactive)	0.00458 (inactive)	-14.1% (inactive)	-20.9% (inactive)
O=C(CSc1nnnn1C1CCCC1)N1CCN(C(=O)c2ccco2)CC1	367	-10.3% (inactive)	2% (inactive)	105%	-54.2% (inactive)	107%	-0.483 (inactive)	-2.2e-05 (inactive)	0.00599 (inactive)	-2.14% (inactive)	16.4% (inactive)
CCCOC(=O)C1[C@H]2C(=O)N(CCCOC)C[C@]23C=C[C@H]1O3 (stereo not given in full)	706	-12.9% (inactive)	-14.9% (inactive)	112%	-21.6% (inactive)	118%	-0.605 (inactive)	3.2e-05 (inactive)	0.00864 (inactive)	11.7% (inactive)	15.6% (inactive)
Cn1c(=O)oc2cc(S(=O)(=O)NC3CCN(Cc4ccccc4)CC3)ccc21	621	-6.3% (inactive)	59.7% (active)	70.5%	-37.9% (inactive)	99.7%	-0.57 (inactive)	1.4e-06 (inactive)	0.0068 (inactive)	10.4% (inactive)	33.8% (inactive)
O=C(CSc1nc2ccccc2nc1SCC(=O)N1CCOCC1)N1CCOCC1	473	7.6% (inactive)	11.3% (inactive)	93.3%	-239% (inactive)	115%	-0.354 (inactive)	-4.2e-05 (inactive)	0.00548 (inactive)	9.88% (inactive)	27.5% (inactive)
O=C(Nc1ccc(F)cc1)N(Cc1ccco1)Cc1cc2cc3c(cc2[nH]c1=O)OCO3	473	4.5% (inactive)	6.1% (inactive)	96.6%	15.9% (inactive)	102%	-0.418 (inactive)	-2e-05 (inactive)	0.0056 (inactive)	-8.59% (inactive)	-15.6% (inactive)
Cn1c(C(=O)NCCC2=CCCCC2)cc2c(=O)n3ccccc3nc21	261	31.6% (active)	5.6% (inactive)	92.2%	46.7% (inactive)	71.3%	-0.128 (active)	1.2e-05 (inactive)	0.00542 (inactive)	-27.5% (inactive)	-62% (inactive)
Cc1cc(C)c2cc3c(ccn3C3OC[C@H](O)[C@H](O)[C@H]3O)cc2n1 (stereo not given in full)	699	-21.8% (inactive)	-19.6% (inactive)	121%	-106% (inactive)	95.9%	-0.0157 (active)	-2.8e-05 (inactive)	0.002 (inactive)	15.4% (inactive)	27.3% (inactive)
Cc1ccc(OC(=O)CCC(=O)OCCCC(F)(F)C(F)(F)F)cc1	403	-3% (inactive)	4.9% (inactive)	103%	4.5% (inactive)	92.5%	-0.382 (inactive)	-5.9e-05 (inactive)	0.00733 (inactive)	3.53% (inactive)	21.1% (inactive)
COCCN(CC(=O)Nc1ccccc1C)S(=O)(=O)c1ccc(S(=O)(=O)N2CCCC2)cc1	404	-9.5% (inactive)	-6.7% (inactive)	103%	-18.2% (inactive)	69.8%	-0.416 (inactive)	-7.2e-05 (inactive)	0.0043 (inactive)	7.63% (inactive)	13.5% (inactive)
CCCS(=O)(=O)C(=C1Nc2ccccc2N1)S(=O)(=O)CCC	543	-7% (inactive)	-18.7% (inactive)	119%	0.5% (inactive)	75.9%	-0.63 (inactive)	-4.3e-05 (inactive)	0.00495 (inactive)	12.1% (inactive)	15.8% (inactive)
Cc1ccc(C2c3c(oc4ccccc4c3=O)C(=O)N2c2nnc(C(C)C)s2)o1 (stereo not given)	622	-13.1% (inactive)	-21.4% (inactive)	90.4%	-37.8% (inactive)	102%	-0.436 (inactive)	-5.6e-05 (inactive)	0.00484 (inactive)	9.17% (inactive)	19.7% (inactive)
O=C(CNCCC1=CCCCC1)Nc1ccccc1N1CCCCC1	531	-56.1% (inactive)	-10.4% (inactive)	107%	-65.7% (inactive)	109%	-0.581 (inactive)	-2.4e-05 (inactive)	0.00492 (inactive)	7.21% (inactive)	18.4% (inactive)
COc1cccc(-n2c(CNc3ccc(F)cc3)nnc2SCC(N)=O)c1	475	1.9% (inactive)	-17% (inactive)	113%	-32.3% (inactive)	76.1%	-0.49 (inactive)	-1.9e-05 (inactive)	0.00474 (inactive)	15.9% (inactive)	24% (inactive)
CCOc1ccc2[nH]cc(C(=O)N3CCN(CC)CC3)c(=O)c2c1	498	-16.7% (inactive)	4.7% (inactive)	77.2%	-18.9% (inactive)	94.8%	-0.539 (inactive)	1.9e-05 (inactive)	0.00496 (inactive)	-17.3% (inactive)	-19.5% (inactive)
Cc1ccc(CNC(=O)C2CCN(S(=O)(=O)c3cccs3)CC2)o1	296	-3.4% (inactive)	11.2% (inactive)	76.7%	-23.9% (inactive)	103%	-0.617 (inactive)	-3.4e-05 (inactive)	0.00605 (inactive)	7.81% (inactive)	5.31% (inactive)
O=S(=O)(c1ccc2c(c1)OCCO2)N1CCC(n2nnc3cc(F)ccc32)CC1	577	-9.9% (inactive)	1.5% (inactive)	78%	-24.6% (inactive)	103%	-0.5 (inactive)	-3e-05 (inactive)	0.00521 (inactive)	17.3% (inactive)	17.7% (inactive)
CCOC(=O)c1cc2c(=O)n3ccccc3nc2n(CCCOC)c1=NC(=O)C(C)(C)C	656	2.6% (inactive)	39.3% (active)	86.8%	-203% (inactive)	95.3%	-0.348 (inactive)	7.9e-06 (inactive)	0.00456 (inactive)	7.96% (inactive)	16.3% (inactive)
COc1ccc(N(C(=O)c2ccco2)S(=O)(=O)c2cc(OC)ccc2OC)cc1	568	4.3% (inactive)	7.3% (inactive)	97.7%	25.3% (inactive)	93.2%	-0.343 (inactive)	9.2e-06 (inactive)	0.00421 (inactive)	8.61% (inactive)	20.5% (inactive)
COc1ccc(OC)c(C(=O)CSc2nc3ncccc3[nH]2)c1	238	9.5% (inactive)	16.2% (inactive)	113%	52.6% (inactive)	99.6%	-0.488 (inactive)	-7e-05 (inactive)	0.00695 (inactive)	-7.2% (inactive)	-19.6% (inactive)
COc1ccccc1C(=O)Nc1nc2ccc(S(C)(=O)=O)cc2s1	417	-6.5% (inactive)	-0.8% (inactive)	115%	-32.3% (inactive)	132%	-0.241 (inactive)	-6.6e-06 (inactive)	0.00752 (inactive)	-2.51% (inactive)	-33.9% (inactive)
